# Results filed as inconclusive are left out. Unmarked numbers belong to inactive results. Active and inactive are the calls of the source. Calls follow the shape of the dose curve; as a rule, active = well fitted curve in the direction sought with a large enough effect in the repeat runs; inconclusive = weak or mixed curves; inactive = no such curve, though single readings can be large; an effect the other way counts as inactive or inconclusive.
# Test system: not listed separately
# Assay: qHTS assay to identify small molecule antagonists of the estrogen related receptor (ERR) signaling pathway from Tox21 library - cell viability counter screen (AID 1224834); also: nearly all actives have a fitted effect of over 30% in size
# Conditions: ERR reporter cells viability, CellTiter-Fluor, 17.5 h; series mostly up to 92.4 µM; viability change, negative = cytotoxic: at the top concentration
# Method in brief: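 ERR reporter cells were plated 6 h before compound addition, then exposed to test compounds in DMSO for 17.5 h at 37 C. Viability was read as CellTiter-Fluor fluorescence after a 30-minute incubation at 37 C.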
# % is scaled to controls: 0 for no effect and ±100 for the full control effect.
row,Compound,"viability change, negative = cytotoxic"
1,CCOC(=O)COc1ccc2c(C)c(CCN(CC)CC)c(=O)oc2c1Cl,-3.5% [at 42.5 µM]
2,CCCCCCC(O)CO (centres undefined),-0.35%
3,NCC1CCC(C(=O)Oc2ccc(CCC(=O)O)cc2)CC1 (centres undefined),6.32% [at 42.5 µM]
4,OCCC(F)(F)C(F)(F)C(F)(F)C(F)(F)C(F)(F)C(F)(F)F,6.25%
5,CCOC(=O)CC(C(C)=O)C(C)=O,3.09%
6,CCCCCCCCOCCC#N,0.829%
7,CC(=O)OC/C=C(/C)CCC=C(C)C,2.03%
8,CN(C)CCCN(C)C,0.808% [at 8.39 µM]
9,CCCC(=O)C(CC)Sc1ccoc1C (centres undefined),0.047%
10,CCCCCCCCCCCBr,0.652% [at 42.5 µM]
11,Clc1cc(Cl)c(Cl)c(Cl)c1Cl,1.3%
12,CCCCN=C(N)N=C(N)N,1.94% [at 42.5 µM]
13,COC(=O)c1c(C)cc(O)c(C)c1O,-7.54%
14,CC(C)(C)C(=O)CCc1ccc(Cl)cc1,-5.21%
15,Cc1ccccc1C#N,1.47%
16,CC(C)(C)c1ccc(N)cc1,0.881%
17,COc1cc(OC)cc(OC)c1,-0.899% [at 42.5 µM]
18,Cc1ccc(Br)cc1,1.17%
19,C=CCON/C(CCC)=C1\C(=O)CC(C)(C)C(C(=O)OC)=C1O,1.52%

row,Compound,"viability change, negative = cytotoxic"
1,C[C@@H]1CCC[C@H](C)N1CCCC(O)(c1ccccc1)c1ccccn1 (some centres undefined),1.99% [at 42.5 µM]
2,NNC(=O)OCc1ccccc1,-3.29%
3,CC(C)(C)c1ccc(C(=O)CCCCl)cc1,-1.51% [at 42.5 µM]
4,C[C@@H](CN1CC(=O)NC(=O)C1)N1CC(=O)NC(=O)C1,4.02% [at 42.5 µM]
5,CC(C)(O)CCCC1=CCC(C=O)CC1 (centres undefined),-1.38%
6,O=C(c1ccccc1)c1cccc(O)c1,-3.43%
7,O=CN1CCCCC1,1.07%
8,CN1C(CCl)Nc2cc(Cl)c(S(N)(=O)=O)cc2S1(=O)=O (centres undefined),2.23% [at 42.5 µM]
9,CCOCCOCCOC(C)=O,-3.68%
10,Cc1ccc(OC(=O)CC(C)C)cc1,-0.046%
11,COC(C)(C)CC(C)=O,5.9%
12,CCCOc1ccc(C(=O)OCCN(CC)CC)cc1N,6.52% [at 42.5 µM]
13,CC[N+](C)(CC)CC,2.61%
14,Nc1nc(Cl)cc(Cl)n1,1.2%
15,O=Cc1ccc(C(=O)O)cc1,1.68%
16,O=P(O)(O)C(O)(Cc1cccnc1)P(=O)(O)O,8.71% [at 42.5 µM]
17,CCCCCCCCC1CO1 (centres undefined),2.11%
18,COc1cc2nc(N3CCN(C(=O)C4CCCO4)CC3)nc(N)c2cc1OC (centres undefined),-0.0677% [at 42.5 µM]
19,CCCCCCCCCCCCCCCC(=O)OC,2.97% [at 19 µM]

# Molecular target: Luciferin 4-monooxygenase (Photinus pyralis) (UniProt P08659)
# Assay: qHTS assay to identify small molecule inhibitors of firefly luciferase (AID 1224835); also: nearly all actives have a fitted effect of over 25% in size; also: potency is read from the fitted curve at half-maximal effect
# Conditions: purified P. pyralis luciferase, luminescence inhibition; series mostly up to 115 µM; activity change, negative = inhibition: at the top concentration
# Method in brief: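 Biochemical qHTS: compounds run as interplate titrations against purified firefly enzyme, with D-luciferin and ATP each at its KM concentration. Light output recorded by CCD imaging.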
# Luciferin 4-monooxygenase (Photinus pyralis), sequence (P08659 whole entry, looked up): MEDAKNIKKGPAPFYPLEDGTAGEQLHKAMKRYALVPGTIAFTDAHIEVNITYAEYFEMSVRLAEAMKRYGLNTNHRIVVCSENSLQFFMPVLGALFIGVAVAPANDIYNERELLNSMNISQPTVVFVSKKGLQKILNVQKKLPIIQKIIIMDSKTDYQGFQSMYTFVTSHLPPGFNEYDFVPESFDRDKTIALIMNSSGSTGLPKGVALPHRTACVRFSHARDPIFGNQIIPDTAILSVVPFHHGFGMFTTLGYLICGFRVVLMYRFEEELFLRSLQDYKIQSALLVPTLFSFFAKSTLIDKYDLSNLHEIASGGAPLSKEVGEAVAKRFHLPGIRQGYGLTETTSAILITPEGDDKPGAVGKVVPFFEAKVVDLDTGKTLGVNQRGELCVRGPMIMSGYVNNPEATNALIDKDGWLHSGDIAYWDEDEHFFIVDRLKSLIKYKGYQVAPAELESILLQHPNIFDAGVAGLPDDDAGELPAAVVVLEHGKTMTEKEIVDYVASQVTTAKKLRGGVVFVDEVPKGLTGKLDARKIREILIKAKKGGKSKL
Compound,"activity change, negative = inhibition",Potency
CCOC(=O)COc1ccc2c(C)c(CCN(CC)CC)c(=O)oc2c1Cl,0.549% [at 52.9 µM],–
CCCCCCC(O)CO (centres undefined),1.86%,–
NCC1CCC(C(=O)Oc2ccc(CCC(=O)O)cc2)CC1 (centres undefined),-2.37% [at 52.9 µM],–
OCCC(F)(F)C(F)(F)C(F)(F)C(F)(F)C(F)(F)C(F)(F)F,8.51%,–
CCOC(=O)CC(C(C)=O)C(C)=O,0.917%,–
CCCCCCCCOCCC#N,-4.77%,–
CC(=O)OC/C=C(/C)CCC=C(C)C,2.77%,–
CN(C)CCCN(C)C,2.53% [at 10.5 µM],–
CCCC(=O)C(CC)Sc1ccoc1C (centres undefined),3.9%,–
CCCCCCCCCCCBr,0.245% [at 52.9 µM],–
Clc1cc(Cl)c(Cl)c(Cl)c1Cl,1.21%,–
CCCCN=C(N)N=C(N)N,3.69% [at 52.9 µM],–
COC(=O)c1c(C)cc(O)c(C)c1O,-7.49%,–
CC(C)(C)C(=O)CCc1ccc(Cl)cc1,-0.118%,–
Cc1ccccc1C#N,0.989%,–
CC(C)(C)c1ccc(N)cc1,-13.8%,–
COc1cc(OC)cc(OC)c1,3.33% [at 52.9 µM],–
Cc1ccc(Br)cc1,0.598%,–
C=CCON/C(CCC)=C1\C(=O)CC(C)(C)C(C(=O)OC)=C1O,2.1%,–

Compound,"activity change, negative = inhibition",Potency
C[C@@H]1CCC[C@H](C)N1CCCC(O)(c1ccccc1)c1ccccn1 (some centres undefined),1.02% [at 52.9 µM],–
NNC(=O)OCc1ccccc1,-0.491%,–
CC(C)(C)c1ccc(C(=O)CCCCl)cc1,–,7.76 µM (active)
C[C@@H](CN1CC(=O)NC(=O)C1)N1CC(=O)NC(=O)C1,2.08% [at 52.9 µM],–
CC(C)(O)CCCC1=CCC(C=O)CC1 (centres undefined),-0.657%,–
O=C(c1ccccc1)c1cccc(O)c1,-8.89%,–
O=CN1CCCCC1,0.758%,–
CN1C(CCl)Nc2cc(Cl)c(S(N)(=O)=O)cc2S1(=O)=O (centres undefined),2.54% [at 52.9 µM],–
CCOCCOCCOC(C)=O,0.75%,–
Cc1ccc(OC(=O)CC(C)C)cc1,–,35.6 µM (active)
COC(C)(C)CC(C)=O,2.34%,–
CCCOc1ccc(C(=O)OCCN(CC)CC)cc1N,-0.526% [at 52.9 µM],–
CC[N+](C)(CC)CC,-0.0973%,–
Nc1nc(Cl)cc(Cl)n1,3.78%,–
O=Cc1ccc(C(=O)O)cc1,-0.736%,–
O=P(O)(O)C(O)(Cc1cccnc1)P(=O)(O)O,7.4% [at 52.9 µM],–
CCCCCCCCC1CO1 (centres undefined),0.864%,–
COc1cc2nc(N3CCN(C(=O)C4CCCO4)CC3)nc(N)c2cc1OC (centres undefined),–,17.4 µM (active)
CCCCCCCCCCCCCCCC(=O)OC,0.26% [at 23.6 µM],–

# Test system: not listed separately
# Assay: qHTS assay to identify small molecule agonists of the constitutive androstane receptor (CAR) signaling pathway - cell viability counter screen (AID 1224836); also: nearly all actives have a fitted effect of over 45% in size
# Conditions: HepG2-CYP2B6-hCAR viability, CellTiter-Fluor, 23 h, PK11195 added to every well; series mostly up to 92.4 µM; viability change, negative = cytotoxic: at the top concentration
# Method in brief: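 Double-stable HepG2 hepatoma cells (hCAR plus CYP2B6-2.2kb) are treated for 23 h at 37 C with test compounds in 15-point concentration series. PK11195 at 0.75 uM final is co-added. Cell viability is quantified by CellTiter-Fluor.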
row,Compound,"viability change, negative = cytotoxic"
1,CCOC(=O)COc1ccc2c(C)c(CCN(CC)CC)c(=O)oc2c1Cl,-9.06% [at 42.5 µM]
2,CCCCCCC(O)CO (centres undefined),3.25%
3,NCC1CCC(C(=O)Oc2ccc(CCC(=O)O)cc2)CC1 (centres undefined),3.49% [at 42.5 µM]
4,OCCC(F)(F)C(F)(F)C(F)(F)C(F)(F)C(F)(F)C(F)(F)F,2.65%
5,CCOC(=O)CC(C(C)=O)C(C)=O,7.25%
6,CCCCCCCCOCCC#N,4.18%
7,CC(=O)OC/C=C(/C)CCC=C(C)C,4.03%
8,CN(C)CCCN(C)C,-1.97% [at 8.39 µM]
9,CCCC(=O)C(CC)Sc1ccoc1C (centres undefined),-0.204%
10,CCCCCCCCCCCBr,0.174% [at 42.5 µM]
11,Clc1cc(Cl)c(Cl)c(Cl)c1Cl,-0.749%
12,CCCCN=C(N)N=C(N)N,-3.45% [at 42.5 µM]
13,COC(=O)c1c(C)cc(O)c(C)c1O,-0.574%
14,CC(C)(C)C(=O)CCc1ccc(Cl)cc1,-1.25%
15,Cc1ccccc1C#N,1.57%
16,CC(C)(C)c1ccc(N)cc1,2.99%
17,COc1cc(OC)cc(OC)c1,-5.55% [at 42.5 µM]
18,Cc1ccc(Br)cc1,1.62%
19,C=CCON/C(CCC)=C1\C(=O)CC(C)(C)C(C(=O)OC)=C1O,-17.1%

row,Compound,"viability change, negative = cytotoxic"
1,C[C@@H]1CCC[C@H](C)N1CCCC(O)(c1ccccc1)c1ccccn1 (some centres undefined),-16% [at 42.5 µM]
2,NNC(=O)OCc1ccccc1,8.22%
3,CC(C)(C)c1ccc(C(=O)CCCCl)cc1,5.54% [at 42.5 µM]
4,C[C@@H](CN1CC(=O)NC(=O)C1)N1CC(=O)NC(=O)C1,0.365% [at 42.5 µM]
5,CC(C)(O)CCCC1=CCC(C=O)CC1 (centres undefined),-0.77%
6,O=C(c1ccccc1)c1cccc(O)c1,0.277%
7,O=CN1CCCCC1,-3.45%
8,CN1C(CCl)Nc2cc(Cl)c(S(N)(=O)=O)cc2S1(=O)=O (centres undefined),3.42% [at 42.5 µM]
9,CCOCCOCCOC(C)=O,-3.2%
10,Cc1ccc(OC(=O)CC(C)C)cc1,-5.04%
11,COC(C)(C)CC(C)=O,1.17%
12,CCCOc1ccc(C(=O)OCCN(CC)CC)cc1N,0.0859% [at 42.5 µM]
13,CC[N+](C)(CC)CC,-0.697%
14,Nc1nc(Cl)cc(Cl)n1,-1.4%
15,O=Cc1ccc(C(=O)O)cc1,-0.525%
16,O=P(O)(O)C(O)(Cc1cccnc1)P(=O)(O)O,5.49% [at 42.5 µM]
17,CCCCCCCCC1CO1 (centres undefined),-0.682%
18,COc1cc2nc(N3CCN(C(=O)C4CCCO4)CC3)nc(N)c2cc1OC (centres undefined),-5.51% [at 42.5 µM]
19,CCCCCCCCCCCCCCCC(=O)OC,-0.61% [at 19 µM]

# — PubChem BioAssay (Tox21)
